Screening results: PubChem, several laboratories
A selection: hits, their analogues and other compounds. The true share with any hit is near 3.7%.
BJeLR lethal: MLPCN primary cell-based screen for lethality selective to Ras in HRASV12 cells; BJeLR (HRASV12) viability, CellTiter-Glo ATP luminescence, 48 h; inhibition, % (no concentration beside the values); 300,000 compounds, 0.17% hits; AID 1554, 2009; in the data active means inhibition above about 50%; inconclusive means no clear call, values can overlap the other calls
Anthrax LF prot: Bacillus anthracis LF protease inhibitors, primary screen, biochemical, multiplex microsphere, MLPCN library; multiplex microsphere protease cleavage assay; inhibition, % at 10 µM; 360,000 compounds, 0.12% hits; AID 588501, 2011; further: plate controls were buffer without enzyme for full effect and enzyme alone for no effect
Target sequence (P15917 whole entry, looked up): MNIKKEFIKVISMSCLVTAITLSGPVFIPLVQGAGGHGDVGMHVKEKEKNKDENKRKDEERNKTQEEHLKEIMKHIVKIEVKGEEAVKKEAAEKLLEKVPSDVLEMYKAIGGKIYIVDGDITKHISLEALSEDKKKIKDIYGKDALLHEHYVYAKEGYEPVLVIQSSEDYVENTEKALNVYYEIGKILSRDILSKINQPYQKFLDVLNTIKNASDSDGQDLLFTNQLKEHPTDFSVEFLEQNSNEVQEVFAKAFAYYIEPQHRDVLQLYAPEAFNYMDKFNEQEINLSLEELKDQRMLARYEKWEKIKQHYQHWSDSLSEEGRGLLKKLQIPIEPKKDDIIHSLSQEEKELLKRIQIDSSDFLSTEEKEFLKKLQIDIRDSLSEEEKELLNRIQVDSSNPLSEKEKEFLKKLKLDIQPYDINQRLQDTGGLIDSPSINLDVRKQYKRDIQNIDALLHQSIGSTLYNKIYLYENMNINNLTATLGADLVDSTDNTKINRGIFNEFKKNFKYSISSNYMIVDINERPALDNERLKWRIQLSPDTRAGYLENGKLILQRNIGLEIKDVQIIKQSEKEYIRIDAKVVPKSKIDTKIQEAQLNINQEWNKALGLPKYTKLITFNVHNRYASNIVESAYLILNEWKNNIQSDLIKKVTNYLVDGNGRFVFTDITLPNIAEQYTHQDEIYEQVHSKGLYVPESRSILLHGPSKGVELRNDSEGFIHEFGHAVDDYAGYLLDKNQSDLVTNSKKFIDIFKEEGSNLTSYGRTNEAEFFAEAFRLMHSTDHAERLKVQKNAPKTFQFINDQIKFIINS
BH1578 lux ind: inducers of Vibrio cholerae quorum light production without autoinducers, primary screen, BH1578 luxS cqsA deficient, single point; V. cholerae BH1578 lux reporter, luminescence, 6 h; activation, % at 18.7 µM; 350,000 compounds, 0.16% hits; in the data active means activation mostly above about 9.7%, no sharp cut-off; inconclusive means no clear call, values can overlap the other calls; inactive means mostly below about 3.7%
Autofluor counter: compound fluorescence in toxin protease inhibitor counterscreen; compound autofluorescence counterscreen, microsphere flow cytometry; stronger effect = higher value; 360,000 compounds, 3.1% hits; fluorescence intensity (no concentration beside the values); in the data active means fluorescence intensity above about 16000; inconclusive means no clear call, values can overlap the other calls
BoNT-F LC inh: BoNT/F light chain protease inhibitors, primary screen, biochemical, flow cytometry, MLPCN library; Multiplex microsphere protease cleavage assay; inhibition, % at 10 µM; AID 588497, 2011; 360,000 compounds, 0.22% hits; Botulinum neurotoxin type F light chain protease (Clostridium botulinum); in the data active means inhibition above about 35%, passing the limit was not always enough; inconclusive means no clear call, values can overlap the other calls; further: plate controls were buffer without enzyme for full effect and enzyme alone for no effect
BoNT-A LC inh2: BoNT/A light chain protease inhibitors, primary screen, biochemical, flow cytometry, MLPCN library; 360,000 compounds, 0.17% hits; inhibition, % at 10 µM; multiplex microsphere protease substrate cleavage; Botulinum neurotoxin type A light chain protease (Clostridium botulinum A str. ATCC 3502); further: plate controls were buffer without enzyme for full effect and enzyme alone for no effect
An asterisk follows results filed as active. Unless noted, no stated cut-off is given here; in the data, active means inhibition above about 30%; inconclusive means no clear call, values can overlap the other calls; inactive means below that.

O=Cc1cccn1Cc1ccc(Cl)cc1Cl was read as BJeLR lethal 3, Anthrax LF prot -2, BH1578 lux ind 0, Autofluor counter 23592*, BoNT-F LC inh -3 and BoNT-A LC inh2 0.
For C=CCn1c(C)nnc1SCC(=O)Nc1ccc2c(c1)OCCO2 the results were Anthrax LF prot -2, BH1578 lux ind inactive, Autofluor counter 2910, BoNT-F LC inh -3 and BoNT-A LC inh2 0.
Screening CN(CC(=O)Nc1c(Cl)cccc1Cl)C(=O)c1cccc(-n2cccc2)c1 returned BJeLR lethal -4, Anthrax LF prot 1, BH1578 lux ind -17, Autofluor counter inconclusive, BoNT-F LC inh 0 and BoNT-A LC inh2 3.
COc1ccc(CCNC(=O)CSc2nnc(CNc3ccc(Cl)cc3)o2)cc1OC was read as BJeLR lethal 6, Anthrax LF prot 0, BH1578 lux ind inactive, Autofluor counter 21392*, BoNT-F LC inh 0 and BoNT-A LC inh2 -1.
For O=C(COc1ccccc1Cl)N1CCN(c2ncccn2)CC1 the results were BJeLR lethal 6, Anthrax LF prot 1, BH1578 lux ind 0, Autofluor counter 22968*, BoNT-F LC inh -3 and BoNT-A LC inh2 -2.
Cc1cc(C(F)(F)F)nn1Cc1n[nH]c(=S)n1-c1ccc(Cl)cc1 was read as BJeLR lethal 7, Anthrax LF prot 3, BH1578 lux ind -1, Autofluor counter 19410*, BoNT-F LC inh 1 and BoNT-A LC inh2 0.
Screening Cc1cccc2c1NC(=O)/C2=C\C(=O)c1cccs1 returned BJeLR lethal 24, Anthrax LF prot -2, BH1578 lux ind inactive, Autofluor counter 23425*, BoNT-F LC inh -5 and BoNT-A LC inh2 inconclusive.
O=C(CN1C(=O)COc2ccccc21)c1cccc(Cl)c1 was read as BJeLR lethal 7, Anthrax LF prot -3, BH1578 lux ind inactive, Autofluor counter 11382, BoNT-F LC inh -4 and BoNT-A LC inh2 -1.
Screening CC(=O)O/N=C/c1c(N2CCOCC2)n(C)c2ccccc12 returned BJeLR lethal -1, Anthrax LF prot -6, BH1578 lux ind inactive, Autofluor counter 23889*, BoNT-F LC inh -1 and BoNT-A LC inh2 -2.
`CCOC(=O)N1CCN(CC(=O)N2c3ccccc3CC2C)CC1` (stereo not given) gave BJeLR lethal -10, Anthrax LF prot 0, BH1578 lux ind inactive, Autofluor counter 25433*, BoNT-F LC inh -3 and BoNT-A LC inh2 -3.
COc1ccc(NC(=O)c2cccnc2C(=O)O)c(OC)c1 was read as BJeLR lethal -9, Anthrax LF prot 4, BH1578 lux ind 0, Autofluor counter 20348*, BoNT-F LC inh 10 and BoNT-A LC inh2 8.
Screening CCCOc1ccc(-c2nnn(CC(=O)N3CCCCC3)n2)cc1 returned BJeLR lethal 7, Anthrax LF prot 2, BH1578 lux ind inactive, Autofluor counter 4558, BoNT-F LC inh -8 and BoNT-A LC inh2 0.
For CN(Cc1cc2ccccc2[nH]c1=O)S(=O)(=O)c1ccccc1 the results were BJeLR lethal 3, Anthrax LF prot -2, BH1578 lux ind inactive, Autofluor counter 2964, BoNT-F LC inh -15 and BoNT-A LC inh2 0.
Screening CCCCC(C(=O)O)C(C)CC(=O)Nc1nccs1 (stereo not given) returned BJeLR lethal -1, Anthrax LF prot 4, BH1578 lux ind -1, Autofluor counter 3274, BoNT-F LC inh -1 and BoNT-A LC inh2 0.
Nc1ncnc(Nc2ccccc2Oc2ccccc2)n1 was read as Anthrax LF prot -4, BH1578 lux ind 1, Autofluor counter 3871, BoNT-F LC inh -2 and BoNT-A LC inh2 0.
Screening O=C(NC1CCCCCCC1)c1ccc2c(c1)OCO2 returned BJeLR lethal -5, Anthrax LF prot 1, BH1578 lux ind inactive, Autofluor counter 3642, BoNT-F LC inh -6 and BoNT-A LC inh2 -1.
CCCCCCCCCCCCCCCC(=O)Nc1ccn(C2OC(CO)C(O)C2O)c(=O)n1 (stereo not given) was read as Anthrax LF prot -3, BH1578 lux ind 1, Autofluor counter 3743, BoNT-F LC inh -11 and BoNT-A LC inh2 0.
`S=c1[nH]nc(C2CCCCC2)n1/N=C/c1cccs1` gave BJeLR lethal -4, Anthrax LF prot 0, BH1578 lux ind -1, Autofluor counter 23451*, BoNT-F LC inh -4 and BoNT-A LC inh2 inconclusive.
CC(c1ccccc1)N1CCn2c(nc3cc(NC(=O)NC4CCCCC4)ccc32)C1 (stereo not given) was read as BJeLR lethal -2, Anthrax LF prot -6, BH1578 lux ind 0, Autofluor counter 19391*, BoNT-F LC inh -22 and BoNT-A LC inh2 13.
For COc1ccccc1C(=O)OCCCN=C1NS(=O)(=O)c2ccccc21 the results were BJeLR lethal 1, Anthrax LF prot -3, BH1578 lux ind 2, Autofluor counter 4732, BoNT-F LC inh -1 and BoNT-A LC inh2 1.
`COc1ccc(C(=O)NC2CCC(O)CC2)cc1S(=O)(=O)NCc1ccc(Cl)cc1` (stereo not given) gave BH1578 lux ind 0.
CC(C)c1cc(Br)ccc1OCCN1C(=O)NC(C)(C)C1=O was read as BJeLR lethal 0, Anthrax LF prot 1, BH1578 lux ind inactive, Autofluor counter 4450, BoNT-F LC inh -4 and BoNT-A LC inh2 -1.
COc1cccc(-n2c(O)c(C=NCc3ccc4c(c3)OCO4)c(=O)[nH]c2=O)c1 was read as BJeLR lethal 1, Anthrax LF prot 0, BH1578 lux ind inactive, Autofluor counter 22432*, BoNT-F LC inh 0 and BoNT-A LC inh2 0.
O=c1oc2ccccc2c(N2CCCCC2)c1CN1CCCCC1 was read as BJeLR lethal 3, Anthrax LF prot 2, BH1578 lux ind 25*, Autofluor counter 2637, BoNT-F LC inh 7 and BoNT-A LC inh2 1.
`CCc1nc2ccc(C(=O)Nc3cccc(NS(C)(=O)=O)c3)cn2c1N(CCC(C)C)CCN(C)C` gave Anthrax LF prot 1, BH1578 lux ind 0, Autofluor counter 2877, BoNT-F LC inh 3 and BoNT-A LC inh2 0.
Screening COc1ccc(-c2noc(-c3cc4ccccc4oc3=O)n2)cc1 returned BJeLR lethal -11.
For O=[N+]([O-])c1ccc(/C=N/n2c(C3CCCCC3)n[nH]c2=S)cc1 the results were BJeLR lethal 9, Anthrax LF prot 0, BH1578 lux ind 0, Autofluor counter 22651*, BoNT-F LC inh -2 and BoNT-A LC inh2 inconclusive.
`O=C(NCc1ccncc1)C(=O)NCC1OCCN1S(=O)(=O)c1ccccc1` (stereo not given) gave Anthrax LF prot -3, BH1578 lux ind 0, Autofluor counter 2961, BoNT-F LC inh -5 and BoNT-A LC inh2 0.
